Bioassay records from PubChem BioAssay.
TDP1 cell noCPT – qHTS for Inhibitors of human tyrosyl-DNA phosphodiesterase 1 (TDP1): qHTS in cells in absence of CPT; DT40 Tdp1-/- hTDP1 cells, no CPT, ATP luminescence, 48 h; Potency, µM (doses to about 46.2 µM), most hits filed as inhibitors; 420,000 compounds, 15% hits; AID 686978, 2013; note: nearly all actives have a fitted effect of over 55% in size
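Growth of hTDP1-complemented DT40 Tdp1-knockout cells is measured by ATP luminescence after at least 48 hr compound exposure at 37 °C, with DMSO substituting for the 20 nM CPT used in the parallel screen.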
Gal4-VP16 FLuc – inhibits Gal4-VP16 luciferase reporter, ROR gamma counter-screen. Drosophila S2 Gal4-VP16 UAS-luciferase, luminescence, 20 h. Potency, µM (titrated, usually from 53.6 µM), usual class: inhibitors. 310,000 compounds, 3.5% hits;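 note: Gal4-VP16 expression switched on by copper sulfate through the metallothionein promoter; nearly all actives have a fitted effect of over 50% in size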
TDP1 inh – blocks human tyrosyl-DNA phosphodiesterase 1. Q9NUW8. recombinant TDP1, AlphaScreen DNA substrate cleavage. Potency, µM (doses to about 130 µM), hits mostly inhibitors. 350,000 compounds, 0.28% hits. AID 485290; note: nearly all actives have a fitted effect of over 40% in size
Target sequence (Q9NUW8 whole entry, looked up): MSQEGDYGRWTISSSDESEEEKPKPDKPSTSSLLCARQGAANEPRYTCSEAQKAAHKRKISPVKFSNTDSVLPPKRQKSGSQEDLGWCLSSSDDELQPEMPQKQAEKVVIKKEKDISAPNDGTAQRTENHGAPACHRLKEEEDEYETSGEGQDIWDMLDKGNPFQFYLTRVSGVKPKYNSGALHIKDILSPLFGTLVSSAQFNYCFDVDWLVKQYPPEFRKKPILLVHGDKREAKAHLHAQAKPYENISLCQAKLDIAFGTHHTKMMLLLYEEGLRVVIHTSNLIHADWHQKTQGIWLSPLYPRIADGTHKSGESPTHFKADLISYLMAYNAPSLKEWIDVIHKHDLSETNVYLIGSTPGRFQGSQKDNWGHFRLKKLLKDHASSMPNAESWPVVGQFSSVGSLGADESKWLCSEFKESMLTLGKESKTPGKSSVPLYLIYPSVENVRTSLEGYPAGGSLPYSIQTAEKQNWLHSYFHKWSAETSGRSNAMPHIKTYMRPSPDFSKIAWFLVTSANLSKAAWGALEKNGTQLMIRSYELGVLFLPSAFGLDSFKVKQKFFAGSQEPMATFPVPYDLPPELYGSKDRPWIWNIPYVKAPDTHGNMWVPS
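Signal: AlphaScreen proximity between streptavidin donor and anti-FITC acceptor beads on intact substrate. Reaction: Tdp1 1 nM, substrate 15 nM final, 5 min RT after 15 min compound preincubation.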
RORg inh – inhibitors of mouse ROR gamma transcriptional activity; P51450; Drosophila S2 Gal4-RORgamma UAS-luciferase reporter, 20 h; Potency, µM (titrated, usually from 53.6 µM), usual class: inhibitors; 310,000 compounds, 5.4% hits; note: nearly all actives have a fitted effect of over 60% in size
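Compounds are pin-transferred onto Drosophila Schneider cells expressing a copper-inducible Gal4–ROR gamma transactivation domain fusion. After 1 hr, copper sulfate is added to 700 uM final; luciferase is read 20 hr later.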
DT40 TDP1 CPT – growth inhibition of DT40 Tdp1-/-;hTDP1 cells with camptothecin (screen for TDP1 inhibitors) | chicken DT40 Tdp1-/-;hTDP1 cells + 20 nM CPT, ATP luminescence, 48 h | Potency, µM (doses to about 46.2 µM), usual class: inhibitors | 420,000 compounds, 12% hits | AID 686979; note: nearly all actives have a fitted effect of over 55% in size
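Chicken DT40 Tdp1-/- cells complemented with human TDP1, 400 cells/well, exposed to compounds plus 20 nM camptothecin for at least 48 h at 37 C; viability read as ATP content by CellTiter-Glo luminescence.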
A number is an active result; . = inactive; ? = inconclusive; / = not tested or not shown; [ ] = remark or other dose. Most compounds without a hit are left out; they make up all but 19% or so of the library. Calls come from the whole dose curve; as a rule, active = well fitted curve in the direction sought with a large enough effect; inconclusive = small, poorly fitted or top-dose-only effect, or another doubt; inactive = no such curve, though single readings can be large; an effect the other way counts as inactive or inconclusive.

SMILES	TDP1 cell noCPT	Gal4-VP16 FLuc	TDP1 inh	RORg inh	DT40 TDP1 CPT
COc1ccc(CNc2ncnc3c2nc2n3CCCC2)cc1	.	/	.	/	?
COc1cccc(S(=O)(=O)N(C)C[C@H]2Oc3cc(Br)ccc3S(=O)(=O)N([C@@H](C)CO)C[C@H]2C)c1	14.6µM	/	/	/	20.6µM
COc1ccc(CCNc2cc(C)nc3c(-c4ccccc4)cnn23)cc1OC	29µM	.	.	.	?
O=C(Oc1c(Cl)cc(Cl)c2cccnc12)N1CCCCC1	.	.	.	.	.
COc1ccccc1C(=O)Nc1ccccc1C(=O)OCc1cc(=O)n2c(C)csc2n1	.	/	.	/	.
CC1CCCN(Cc2cn3c(-c4cccc(Br)c4)nnc3s2)C1 (stereo not given)	?	/	.	/	23.1µM
CCCNC(=O)C1(C)CCCN(Cc2cc3ccccc3o2)C1 (stereo not given)	23.1µM	/	/	/	16.4µM
COc1cc(NC(=O)C[n+]2ccc(C(=O)c3ccccc3)cc2)cc(OC)c1	13µM	/	.	/	23µM
CCOC(=O)N1CCN(C(=O)CCN2C(=O)/C(=C\c3ccc(OC)c(OC)c3)SC2=S)CC1	.	/	/	/	.
Cc1ccc(C(=O)NC(=S)Nc2ccccc2N2CCCC2)cc1[N+](=O)[O-]	18µM	?	.	?	16µM
COc1ccc(-c2cc(C)no2)cc1S(=O)(=O)N1CCN(c2ccccc2F)CC1	?	.	.	.	?
Cc1ccc(CNC(=O)CCCCCn2c(=O)[nH]c3ccccc3c2=O)cc1	0.82µM	/	.	/	0.65µM
CCN1CCN(S(=O)(=O)c2ccc3c(c2)NC(=O)CS3)CC1	.	.	.	.	.
CCC(O)(C(=O)Nc1ccccc1C(F)(F)F)c1ccccc1OC (stereo not given)	.	/	.	/	.
CCOC(=O)CON1C(=O)C(C)(C)N(OCC(=O)OCC)C(=O)C1(C)C	.	.	.	.[10 µM]	.
COc1cc(CN2C[C@@H](CO)O[C@@H](n3cnc4c(NC5CC5)ncnc43)C2)cc(OC)c1OC	.	/	/	/	.
CCCNC(=O)C1(C)CCN(C(=O)c2cc(C)n(C(C)(C)C)n2)C1 (stereo not given)	.	/	/	/	.
Cc1ccc(-n2nc3c(=O)n(C(C)C(=O)NCCCc4ccccc4)nc(C)c3c2C)cc1 (stereo not given)	9.2µM	.	.	.	16.4µM
Cc1cnc([N+](=O)[O-])n1CCOC(=O)c1cccc(F)c1	.	.	/	.	.
COc1ccccc1CC(=O)Nc1ccc2c(C)cc(=O)oc2c1	?	.	.	.	.
COC(=O)C(c1ccccc1)N(Cc1cccc(CN(C(C(=O)OC)c2ccccc2)S(C)(=O)=O)c1)S(C)(=O)=O (stereo not given)	16µM	.	/	.	?
CCOC(=O)N1CCN(C(C(=O)NC2CCCC2)c2cccc(OC)c2OC)CC1 (stereo not given)	.	/	/	/	.
CCN(CC)c1nc2c(-c3cccc(Br)c3)nnn2c2ccccc12	.	/	.	/	.
COc1ccc(-n2c(-c3ccccc3)nc(=S)c3c2CCCC3)cc1	?	?	.	14µM	?
CCN(CC)c1ccc(-c2n[nH]c(=S)n2-c2ccccc2)cc1	23µM	.	.	1.6µM	18µM
SMILES	TDP1 cell noCPT	Gal4-VP16 FLuc	TDP1 inh	RORg inh	DT40 TDP1 CPT
O=C(/C=C/c1ccc(Br)cc1)N1CCN(c2cccc(C(F)(F)F)c2)CC1	?	?	.	.	?
CCC(C)(C)C1CCC2(CC1)NC(=O)N(CC(=O)Nc1cc(C(F)(F)F)ccc1N1CCOCC1)C2=O (stereo not given)	?	/	.	/	?
COc1ccc(C2(CNC(=O)/C=C/c3ccco3)CCCC2)cc1OC	?	.	.	?	?
CC(C)OCCCNc1nc2c(cnn2C)c(=O)[nH]1	.	/	/	/	.
O=C(CCCCCn1c(=O)[nH]c2ccccc2c1=O)N1CCN(c2cccc(C(F)(F)F)c2)CC1	0.58µM	/	.	/	0.58µM
CN1C(=O)C(Cl)(Cl)C(=O)c2ccccc21	16.4µM	?	.	11.2µM	14.6µM
Cc1cccc(NC(=O)/C=C/c2cccs2)n1	.	22µM	.	?	.
CN(C)c1ccc(C(=O)NNC(=O)C23CC4CC(CC(C4)C2)C3)cc1	?	/	.	/	.
COc1cccc(C(C#N)N2CCCCC2)c1O (stereo not given)	.	.	.	.	.
COc1cc(C2NCC(c3ccc(Cl)cc3Cl)c3c2[nH]c2ccccc32)cc(OC)c1OC (stereo not given)	18µM	.	.	?	?
COc1ccc2[nH]c(=O)c(CN(Cc3cccs3)C(=S)Nc3ccccc3)cc2c1	/	.	.	.	/
O=C1C=CC(=O)N1c1cccc(-c2ccccc2)c1	0.73µM	.	.	.	0.65µM
O=C(COc1cccc2cccnc12)NCc1cccs1	.	.	.	.	.
Cc1ccc(NC(=O)C2CC(=O)N/C(=N/NC(=O)c3ccc(C)cc3)S2)cc1 (stereo not given)	.	10µM	.	2.2µM	.
CCOC(=O)C1=CCN(S(=O)(=O)c2ccccc2C)C1c1cccc(Br)c1 (stereo not given)	21µM	/	/	/	?
COc1ccccc1-c1noc(-c2ccc(N3CCC(C)CC3)c([N+](=O)[O-])c2)n1	13µM	/	.	/	?
Cn1c(=O)oc2cc(S(=O)(=O)Nc3ccccc3F)ccc21	.	.	/	.	.
COc1ccc(-c2csc(-c3ccc(O)cc3)n2)cc1	6.5µM	.	.	.	7.3µM
COc1ccccc1NS(=O)(=O)c1ccc2oc(N)nc2c1	.	.	.	.	.
CCc1cc(=O)oc2cc(C)cc(OCC(=O)NCc3ccncc3)c12	.	.	.	.	.
CCN(CC(=O)Nc1ccc(OC)cc1)C(=O)CSCc1c(C)noc1C	.	/	.	/	.
O=C1NC(=Nc2ccc(O)cc2)S/C1=C\C=C\c1ccco1	0.731µM	?	.	.	0.82µM
Cc1cccc(CSCCNC(=S)Nc2ccccc2)c1	18µM	5.6µM	.	5.6µM	?
Cc1cc(C)n(C/C=C/Cn2nc(C)cc2C)n1	.	.	.	?	.
CCNC(=O)C1(C)CCCN(C(=O)c2cc(C)n(C(C)(C)C)n2)C1 (stereo not given)	.	/	/	/	7.3µM
SMILES	TDP1 cell noCPT	Gal4-VP16 FLuc	TDP1 inh	RORg inh	DT40 TDP1 CPT
Cc1cccc(Cn2cc(/C=C(/C#N)C(=O)Nc3cccc(Cl)c3)c3ccccc32)c1	?	/	.[2.28 µM]	/	.
O=C(c1cccc(F)c1)N1CCC2(CC1)CCN(c1ncccn1)CC2	18.4µM	.	/	.	?
Cc1ccc(CNC(=O)c2cccc(NC(=O)N3CCSc4ncccc43)c2)cc1	21µM	/	.	/	?
CC1(C2CC2)NC(=O)N(CC(=O)N2CCN(c3cccc(C(F)(F)F)c3)CC2)C1=O (stereo not given)	12µM	/	.	/	15µM
COc1cc2c(Nc3ccc(Br)cc3F)ncnc2cc1OCC1CCN(C)CC1	4.7µM	?	/	?	4.7µM
Cc1ccc(OCc2nnc(SCC(=O)CC(=O)Nc3ccccc3)o2)cc1	.	?	.	13µM	.
O=C(CN1CCN(S(=O)(=O)c2ccccc2[N+](=O)[O-])CC1)Nc1ccc(N2CCOCC2)cc1	?	.	/	.	?
